DT40 TDP1 no CPT – qHTS for Inhibitors of human tyrosyl-DNA phosphodiesterase 1 (TDP1): qHTS in cells in absence of CPT. Potency, µM (top dose mostly 46.2 µM), for inactives: at the top dose activity change, negative = growth inhibition, most hits filed as inhibitors. 420,000 compounds, 15% hits. DT40 Tdp1-/- hTDP1 cells, no CPT, ATP luminescence, 48 h; further: on the % scale 0 is the no-effect control and ±100 the full control effect; nearly all actives have a fitted effect of over 55% in size
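Stably hTDP1-transfected Tdp1-null chicken DT40 cells were treated with library compounds minus camptothecin and grown for at least 48 hr at 37 °C, after which cellular ATP was quantified by luminescence.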
HepG2 tox – HepG2 cytotoxicity, counter-screen for TGF-b inhibitors | HepG2 CAGA-GFP viability, ATP luminescence, 18 h | AID 588856 | 410,000 compounds, 0.76% hits | Potency, µM (top dose mostly 46.1 µM), without a hit: top-dose activity change, negative = cytotoxicity, usual class: cytotoxic
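CellTiter-Glo luminescence gave cytotoxicity after 18 hours at 37 degrees C. The cells were HepG2 CAGA-GFP in 1% FBS DMEM, stimulated with 500 pg/mL TGF-beta after compound addition. %Activity was normalised to no-cell wells (complete cell-killing) and DMSO (no toxicity), and curves were fitted and classified.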
DT40 TDP1 CPT – growth inhibition of DT40 Tdp1-/-;hTDP1 cells with camptothecin (screen for TDP1 inhibitors). chicken DT40 Tdp1-/-;hTDP1 cells + 20 nM CPT, ATP luminescence, 48 h. Potency, µM (series often up to 46.2 µM), without a hit: at the highest dose activity change, negative = growth inhibition, actives largely listed as inhibitors. 420,000 compounds, 12% hits. AID 686979; further: on the % scale 0 is the no-effect control and ±100 the full control effect; nearly all actives have a fitted effect of over 55% in size
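Chicken DT40 Tdp1-/- cells complemented with human TDP1, 400 cells/well, exposed to compounds plus 20 nM camptothecin for at least 48 h at 37 C; viability read as ATP content by CellTiter-Glo luminescence.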
ATXN2 expr inh – ATXN2 expression inhibition. 360,000 compounds, 0.72% hits. HEK-293 ATXN2-luciferase reporter, luminescence, 24 h. Potency, µM (top dose mostly 57 µM), for the others: at the highest dose activity change, negative = inhibition, hits mostly inhibitors; further: on the % scale 0 is the no-effect control and ±100 the full control effect; nearly all actives have a fitted effect of over 55% in size
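ATXN2-luciferase reporter cells (luciferase flanked by upstream and downstream ATXN2 gene portions) were treated 24 h at 37 °C with compounds at up to 57 uM. SteadyGlo luminescence gave expression; GF-AFC fluorescence gave viability.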
ATXN viability – viability counter-screen for ATXN expression inhibitors | Potency, µM (titrated, usually from 56.7 µM), actives largely listed as cytotoxic | 400,000 compounds, 0.49% hits | S2 cells (HEK-293 line with an ATXN2-luciferase reporter) viability, CellTiter-Fluor protease fluorescence, 24 h; further: nearly all actives have a fitted effect of over 40% in size
TGFb SMAD3 inh – TGF-b pathway inhibition; HepG2 CAGA-GFP TGF-b/SMAD3 reporter, GFP fluorescence, 18 h; TGF-beta stimulated, 500 pg/mL final; Potency, µM (titrated, usually from 46.1 µM), for the others: top-dose activity, negative = inhibition, usual class: inhibitors; 410,000 compounds, 1.2% hits; AID 588855; further: on the % scale 0 is the no-effect control and ±100 the full control effect; nearly all actives have a fitted effect of over 65% in size
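GFP signal (ex488/em500-530) from TGF-beta-stimulated HEPG2 CAGA-GFP cells, 500 pg/mL final, 18 h at 37 degrees C in DMEM plus 1% FBS, normalized to unstimulated and DMSO-stimulated controls.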
An asterisk follows results filed as active; i = inactive; ? = inconclusive; nt = no result given; [ ] = another dose, or the depositor's remark. An excerpt weighted towards active compounds, which were near 17% of everything screened. The call rests on the fitted dose curve; in most records, active means well fitted curve in the direction sought with a large enough effect; inconclusive means small, poorly fitted or top-dose-only effect, or another doubt; inactive means no such curve, though single readings can be large; an effect the other way counts as inactive or inconclusive. Potency means the concentration at half of the fitted maximal effect.

SMILES	DT40 TDP1 no CPT	HepG2 tox	DT40 TDP1 CPT	ATXN2 expr inh	ATXN viability	TGFb SMAD3 inh
FC(F)(F)c1ccncc1-c1nnnn1-c1ccc(Cl)cc1	?	-29.5%	-19.3%	-20.7%	i	-5.2%
CCOc1cccc(/C=C(/C#N)c2nc3ccccc3[nH]2)c1OCC(=O)O	-3.9%	-12.5%	14.5%	nt	i	-29.7%
COc1cc(-c2nc(-c3ccccc3)c(-c3cc([N+](=O)[O-])ccc3C)[nH]2)cc(OC)c1OC	16.4µM*	-6.2%	18.4µM*	2.4%	i	-36.3%
Cc1cc(-c2nnc(SCC(=O)Nc3nc(-c4ccccc4)cs3)o2)no1	?	-8.2%	14.6µM*	1.6%	i	11.4%
COc1ccc(NC(=O)COC(=O)c2cc([N+](=O)[O-])ccc2N2CCOCC2)cc1	-0.8%	-24.9%	-20.6%	-1.1%	i	-6.8%
CC(C)C(=O)NCCc1nc2ccccc2n1CCc1ccccc1	20.6µM*	3.5%	?	-19.3%[11.3 µM]	i	0.7%
O=C(NCCN1CCOCC1)c1ccc(/C=C2\Sc3ccccc3N(Cc3ccccc3F)C2=O)cc1	?	-49.1%	?	nt	i	?
CCCOc1ccc(N)cc1N	4.11µM*	-102.6%	5.17µM*	-23.3%	i	?
O=C(Nc1ccc(Br)cc1Cl)c1cnn2c1NC(=C1CC1)C=C2C(F)F	-5.6%	-15.7%	-4.8%	nt	nt	6.3%
Cc1cc(C)cc(NC(=O)Nc2ccc(NC(=O)c3ccccc3O)cc2)c1	20.6µM*	-48.5%	?	-13.6%	i	?
CCC(CC)N1CCN(S(=O)(=O)c2ccc(OC)cc2)CC1	-7.3%	9.5%	-5.1%	-12.2%	i	-20.5%
COc1ccc(C2CC(c3cccs3)n3nc(N)nc3N2)cc1 (stereo not given)	?	-4.9%	23.1µM*	5.5%	i	15.2%
COC(=O)[C@]1(Cc2ccccc2)N[C@H](c2ccc(-c3cccc(Cl)c3)cc2)[C@@H]2C(=O)N(C)C(=O)[C@@H]21	?	-9.4%	16.4µM*	-8.5%	i	-15.8%
CCc1ccc(-c2nc(CN3CCC(C(=O)NCc4ccco4)CC3)c(C)o2)cc1	?	-6.6%	?	9.1%	i	?
Cc1cc(-c2ccccc2)c2ccc(NC(=O)C(C)(C)C)nc2n1	14.6µM*	-4.3%	20.6µM*	nt	?	-8.9%
Cc1ccc(C)c(N2CCN(C(=O)Cn3c(C)c4cnn(-c5ccccc5)c(=O)c4c3C)CC2)c1	2.91µM*	-24.1%	5.17µM*	?	?	?
COc1ccc(-c2cn3cc(C)ccc3n2)cc1F	?	15.8µM*	?	?	i	?
COc1cc2c(cc1NC(=O)COC(=O)CNS(=O)(=O)c1ccc(C)cc1)oc1ccccc12	-26.3%	2.2%	-11.3%	25.3%	i	17.3%
O=S(=O)(c1ccc(Cl)cc1)N1CCN(C(=S)NCC2CCCO2)CC1 (stereo not given)	-26.9%	-2.2%	?	-6.9%	i	-2.7%
CCCCCC(=O)N1C[C@@H](O)[C@H](n2cc(C3CC3)nn2)C[C@@H]1c1ccc(C)cc1	-27.0%	1.9%	-19.7%	3.2%	i	5.5%
O=C(Nc1ccc2c(c1)OCO2)c1cc(C2CCCCN2C(=O)CCCc2ccccc2)on1 (stereo not given)	?	-24.0%	?	13.7%	i	3.2%
COc1cccc(-c2nc(SCC(=O)NCC3CCCO3)c(-c3ccc(Cl)cc3)[nH]2)c1 (stereo not given)	?	-36.6%	?	nt	nt	?
Cc1ccc(S(=O)(=O)N2CCCCC2)cc1NC(=O)Cn1cnc2c1c(=O)n(C)c(=O)n2C	-8.7%	-0.2%	11.5%	3.7%	i	28.0%
CN(C)CCCNC(=O)c1ccc(Cl)c(S(=O)(=O)N2CCCCCC2)c1	?	-20.6%	10.3µM*	-2.7%	i	-13.4%

Source: PubChem BioAssay (National Center for Advancing Translational Sciences (NCATS))
